Experimental findings from ChEMBL document CHEMBL1961873, “Compounds: GSK PKIS; Assays: Nanosyn kinase panel” (2012) are described below.

In experiment [1] the target is Dual specificity protein kinase CLK3 (Homo sapiens) (UniProt P49761). To be noted: at 1 µM.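 Also: each value is the mean inhibition of CLK3.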
Experiment [2] addresses Dual specificity tyrosine-phosphorylation-regulated kinase 1A (Homo sapiens) (UniProt Q13627). To be noted: at 0.1 µM.
For experiment [3] the target is unchanged. Conditions: at 1 µM.
Experiment [4] addresses Dual specificity tyrosine-phosphorylation-regulated kinase 1B (Homo sapiens) (UniProt Q9Y463). Conditions: at 0.1 µM.
Experiment [5] has the same target. To be noted: at 1 µM.
The target in experiment [6] is T1, Dual specificity tyrosine-phosphorylation-regulated kinase 2 (Homo sapiens) (UniProt Q92630).
T1 sequence (whole entry): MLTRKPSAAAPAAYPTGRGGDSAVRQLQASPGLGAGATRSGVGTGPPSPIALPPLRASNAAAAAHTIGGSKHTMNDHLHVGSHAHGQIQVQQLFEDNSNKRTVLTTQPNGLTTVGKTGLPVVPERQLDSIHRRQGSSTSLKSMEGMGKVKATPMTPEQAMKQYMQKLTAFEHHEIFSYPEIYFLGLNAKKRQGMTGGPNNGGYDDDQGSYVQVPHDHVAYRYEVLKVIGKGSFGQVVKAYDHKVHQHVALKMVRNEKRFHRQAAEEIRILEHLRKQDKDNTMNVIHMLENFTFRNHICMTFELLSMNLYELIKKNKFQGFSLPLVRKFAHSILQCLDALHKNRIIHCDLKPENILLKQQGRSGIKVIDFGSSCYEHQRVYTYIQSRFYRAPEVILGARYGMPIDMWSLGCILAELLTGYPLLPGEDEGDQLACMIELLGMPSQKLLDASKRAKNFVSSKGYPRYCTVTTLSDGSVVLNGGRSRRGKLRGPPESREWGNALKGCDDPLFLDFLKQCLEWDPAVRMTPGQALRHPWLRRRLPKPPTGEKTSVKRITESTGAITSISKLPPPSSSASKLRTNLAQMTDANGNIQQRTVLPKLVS
To be noted: at 0.1 µM.

Experiment [7] has as its target T1, Dual specificity tyrosine-phosphorylation-regulated kinase 2 (Homo sapiens). Conditions: at 1 µM.
The target of experiment [8] is Glycogen synthase kinase-3 alpha (Homo sapiens) (UniProt P49840). To be noted: at 0.1 µM.
Sequence of Glycogen synthase kinase-3 alpha (Homo sapiens) (P49840 2-483 limits assumed): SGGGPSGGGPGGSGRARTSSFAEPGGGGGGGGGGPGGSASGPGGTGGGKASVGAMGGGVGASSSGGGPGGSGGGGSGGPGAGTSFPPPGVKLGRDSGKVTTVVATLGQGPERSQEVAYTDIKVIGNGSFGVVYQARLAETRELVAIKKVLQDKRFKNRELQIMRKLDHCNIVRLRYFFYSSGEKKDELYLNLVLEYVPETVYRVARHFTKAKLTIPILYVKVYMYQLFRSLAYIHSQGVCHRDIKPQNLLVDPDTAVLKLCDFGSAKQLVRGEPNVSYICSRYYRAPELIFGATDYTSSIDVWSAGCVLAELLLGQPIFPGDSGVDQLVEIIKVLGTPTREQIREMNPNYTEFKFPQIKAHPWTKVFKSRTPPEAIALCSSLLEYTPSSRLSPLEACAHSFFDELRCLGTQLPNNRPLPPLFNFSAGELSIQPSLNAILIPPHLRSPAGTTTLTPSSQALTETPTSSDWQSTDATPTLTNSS
The target is the same in experiment [9]. To be noted: at 1 µM.
Experiment [10] addresses Glycogen synthase kinase-3 beta (Homo sapiens) (UniProt P49841). Conditions: at 0.1 µM.
For experiment [11] the target is unchanged. Conditions: at 1 µM.
Experiment [12] deals with Homeodomain-interacting protein kinase 1 (Homo sapiens) (UniProt Q86Z02). To be noted: at 0.1 µM.
Sequence of Homeodomain-interacting protein kinase 1 (Homo sapiens) (Q86Z02 whole entry, looked up): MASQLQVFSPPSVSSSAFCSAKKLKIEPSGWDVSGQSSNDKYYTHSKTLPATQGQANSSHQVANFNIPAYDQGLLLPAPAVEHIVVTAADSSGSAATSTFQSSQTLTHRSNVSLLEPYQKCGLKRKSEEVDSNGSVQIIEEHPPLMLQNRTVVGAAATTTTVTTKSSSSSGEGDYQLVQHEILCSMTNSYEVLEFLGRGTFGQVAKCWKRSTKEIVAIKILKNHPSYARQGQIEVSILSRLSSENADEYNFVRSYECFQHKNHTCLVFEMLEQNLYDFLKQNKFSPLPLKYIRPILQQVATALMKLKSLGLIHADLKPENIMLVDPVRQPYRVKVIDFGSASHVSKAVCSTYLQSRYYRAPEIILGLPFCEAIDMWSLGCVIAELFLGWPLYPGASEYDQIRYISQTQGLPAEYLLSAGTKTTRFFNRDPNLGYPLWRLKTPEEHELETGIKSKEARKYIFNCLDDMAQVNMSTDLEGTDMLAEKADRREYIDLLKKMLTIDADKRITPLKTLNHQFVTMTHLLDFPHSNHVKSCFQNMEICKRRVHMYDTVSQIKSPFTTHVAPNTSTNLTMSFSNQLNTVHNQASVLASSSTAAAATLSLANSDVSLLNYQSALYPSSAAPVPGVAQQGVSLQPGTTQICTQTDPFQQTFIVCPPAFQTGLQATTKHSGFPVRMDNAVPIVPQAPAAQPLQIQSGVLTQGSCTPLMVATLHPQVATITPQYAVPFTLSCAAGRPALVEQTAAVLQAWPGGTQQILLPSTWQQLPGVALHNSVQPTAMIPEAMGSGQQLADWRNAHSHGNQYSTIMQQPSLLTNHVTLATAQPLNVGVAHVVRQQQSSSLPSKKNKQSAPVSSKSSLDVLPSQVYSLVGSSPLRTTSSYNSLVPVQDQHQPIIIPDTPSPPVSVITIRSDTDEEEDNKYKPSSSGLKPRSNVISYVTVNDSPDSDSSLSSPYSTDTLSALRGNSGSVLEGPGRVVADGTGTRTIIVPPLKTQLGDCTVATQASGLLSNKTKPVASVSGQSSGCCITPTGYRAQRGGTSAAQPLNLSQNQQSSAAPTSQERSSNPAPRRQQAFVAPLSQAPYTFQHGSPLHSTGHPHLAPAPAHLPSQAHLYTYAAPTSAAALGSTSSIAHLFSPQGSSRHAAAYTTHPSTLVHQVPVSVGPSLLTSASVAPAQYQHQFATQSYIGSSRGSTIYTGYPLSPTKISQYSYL
Experiment [13] shares this target. Conditions: at 1 µM.
In experiment [14] the target is T2, Homeodomain-interacting protein kinase 4 (Homo sapiens) (UniProt Q8NE63).
T2 sequence (whole entry): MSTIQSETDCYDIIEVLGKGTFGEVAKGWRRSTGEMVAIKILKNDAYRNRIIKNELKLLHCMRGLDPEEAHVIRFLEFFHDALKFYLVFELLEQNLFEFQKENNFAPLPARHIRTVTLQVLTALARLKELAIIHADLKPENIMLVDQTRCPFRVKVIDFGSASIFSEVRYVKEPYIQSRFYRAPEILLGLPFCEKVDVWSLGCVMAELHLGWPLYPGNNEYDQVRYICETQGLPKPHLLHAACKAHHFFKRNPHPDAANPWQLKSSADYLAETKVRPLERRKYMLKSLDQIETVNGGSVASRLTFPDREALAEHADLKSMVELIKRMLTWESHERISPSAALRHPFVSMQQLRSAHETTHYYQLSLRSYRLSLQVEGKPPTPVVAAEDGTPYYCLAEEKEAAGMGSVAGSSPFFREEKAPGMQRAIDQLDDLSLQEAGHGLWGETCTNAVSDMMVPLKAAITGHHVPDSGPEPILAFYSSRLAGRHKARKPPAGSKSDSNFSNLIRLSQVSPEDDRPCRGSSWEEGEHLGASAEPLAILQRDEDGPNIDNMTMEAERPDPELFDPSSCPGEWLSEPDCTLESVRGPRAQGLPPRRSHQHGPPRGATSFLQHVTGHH
To be noted: at 0.1 µM.

The target of experiment [15] is T2, Homeodomain-interacting protein kinase 4 (Homo sapiens). To be noted: at 1 µM.
For experiment [16], the target named is Mitogen-activated protein kinase 9 (Homo sapiens) (UniProt P45984). To be noted: at 0.1 µM.
Sequence of Mitogen-activated protein kinase 9 (Homo sapiens) (P45984 whole entry, looked up): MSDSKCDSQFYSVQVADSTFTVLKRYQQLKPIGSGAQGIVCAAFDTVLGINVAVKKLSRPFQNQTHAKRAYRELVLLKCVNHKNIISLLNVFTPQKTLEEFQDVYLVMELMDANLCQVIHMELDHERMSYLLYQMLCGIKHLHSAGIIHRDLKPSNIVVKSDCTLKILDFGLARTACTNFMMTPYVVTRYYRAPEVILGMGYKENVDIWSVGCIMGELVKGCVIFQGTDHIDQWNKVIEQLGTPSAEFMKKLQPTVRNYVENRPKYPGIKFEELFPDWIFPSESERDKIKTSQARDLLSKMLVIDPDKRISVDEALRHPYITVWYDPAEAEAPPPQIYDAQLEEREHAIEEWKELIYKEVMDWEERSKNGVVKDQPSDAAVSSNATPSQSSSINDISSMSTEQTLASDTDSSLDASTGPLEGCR
The target is the same in experiment [17]. Conditions: at 1 µM.
Experiment [18] deals with Mitogen-activated protein kinase 1 (Homo sapiens) (UniProt P28482). Conditions: at 0.1 µM.
Sequence of Mitogen-activated protein kinase 1 (Homo sapiens) (P28482 whole entry): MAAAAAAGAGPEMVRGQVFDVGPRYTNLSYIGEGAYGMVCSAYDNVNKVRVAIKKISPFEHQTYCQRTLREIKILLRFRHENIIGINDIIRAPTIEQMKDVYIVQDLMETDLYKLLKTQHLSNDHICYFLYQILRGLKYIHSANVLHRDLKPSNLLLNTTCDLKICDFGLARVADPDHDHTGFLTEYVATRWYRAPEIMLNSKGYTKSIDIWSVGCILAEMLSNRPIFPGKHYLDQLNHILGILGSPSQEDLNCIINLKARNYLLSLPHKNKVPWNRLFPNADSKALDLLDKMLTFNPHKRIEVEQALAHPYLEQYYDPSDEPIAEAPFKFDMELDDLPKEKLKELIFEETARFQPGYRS
For experiment [19] the target is unchanged. Conditions: at 1 µM.
For experiment [20], the target named is Mitogen-activated protein kinase 3 (Homo sapiens) (UniProt P27361). Conditions: at 0.1 µM.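 Also: each value is a mean inhibition figure.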
Sequence of Mitogen-activated protein kinase 3 (Homo sapiens) (P27361 whole entry): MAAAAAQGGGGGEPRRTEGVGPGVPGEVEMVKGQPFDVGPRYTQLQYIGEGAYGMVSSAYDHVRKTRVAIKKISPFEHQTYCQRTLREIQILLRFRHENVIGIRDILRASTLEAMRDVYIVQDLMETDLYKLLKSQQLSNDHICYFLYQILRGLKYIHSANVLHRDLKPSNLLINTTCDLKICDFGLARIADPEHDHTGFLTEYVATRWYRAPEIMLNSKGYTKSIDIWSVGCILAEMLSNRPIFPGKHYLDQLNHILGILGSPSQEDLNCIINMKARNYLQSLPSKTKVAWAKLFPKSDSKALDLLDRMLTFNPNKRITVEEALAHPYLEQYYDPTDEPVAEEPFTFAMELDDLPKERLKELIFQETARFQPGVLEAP

Sequence of Dual specificity protein kinase CLK3 (Homo sapiens) (P49761 whole entry, looked up): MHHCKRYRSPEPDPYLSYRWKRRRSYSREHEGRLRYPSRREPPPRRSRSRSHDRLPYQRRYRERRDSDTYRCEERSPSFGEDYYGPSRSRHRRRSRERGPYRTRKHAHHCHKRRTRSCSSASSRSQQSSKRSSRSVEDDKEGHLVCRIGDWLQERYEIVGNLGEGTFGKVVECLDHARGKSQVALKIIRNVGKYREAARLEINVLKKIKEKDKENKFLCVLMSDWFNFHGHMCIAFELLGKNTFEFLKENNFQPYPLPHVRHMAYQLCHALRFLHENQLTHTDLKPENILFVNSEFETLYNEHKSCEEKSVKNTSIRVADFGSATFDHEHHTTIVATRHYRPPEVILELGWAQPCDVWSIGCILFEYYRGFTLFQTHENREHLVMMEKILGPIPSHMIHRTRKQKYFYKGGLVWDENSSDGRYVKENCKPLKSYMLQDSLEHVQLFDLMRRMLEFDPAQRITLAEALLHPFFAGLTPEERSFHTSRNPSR
Sequence of Glycogen synthase kinase-3 beta (Homo sapiens) (P49841 whole entry, looked up): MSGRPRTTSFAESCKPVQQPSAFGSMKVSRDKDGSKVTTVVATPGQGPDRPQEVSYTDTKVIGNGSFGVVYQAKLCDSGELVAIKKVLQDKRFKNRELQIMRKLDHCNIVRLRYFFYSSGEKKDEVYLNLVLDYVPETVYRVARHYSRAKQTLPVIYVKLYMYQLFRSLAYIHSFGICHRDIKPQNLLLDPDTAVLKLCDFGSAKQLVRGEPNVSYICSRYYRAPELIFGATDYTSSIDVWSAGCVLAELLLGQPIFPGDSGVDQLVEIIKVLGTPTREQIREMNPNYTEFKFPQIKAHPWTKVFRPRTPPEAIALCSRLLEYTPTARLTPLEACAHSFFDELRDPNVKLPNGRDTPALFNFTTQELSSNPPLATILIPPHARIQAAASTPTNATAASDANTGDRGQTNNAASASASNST
Sequence of Dual specificity tyrosine-phosphorylation-regulated kinase 1B (Homo sapiens) (Q9Y463 whole entry, looked up): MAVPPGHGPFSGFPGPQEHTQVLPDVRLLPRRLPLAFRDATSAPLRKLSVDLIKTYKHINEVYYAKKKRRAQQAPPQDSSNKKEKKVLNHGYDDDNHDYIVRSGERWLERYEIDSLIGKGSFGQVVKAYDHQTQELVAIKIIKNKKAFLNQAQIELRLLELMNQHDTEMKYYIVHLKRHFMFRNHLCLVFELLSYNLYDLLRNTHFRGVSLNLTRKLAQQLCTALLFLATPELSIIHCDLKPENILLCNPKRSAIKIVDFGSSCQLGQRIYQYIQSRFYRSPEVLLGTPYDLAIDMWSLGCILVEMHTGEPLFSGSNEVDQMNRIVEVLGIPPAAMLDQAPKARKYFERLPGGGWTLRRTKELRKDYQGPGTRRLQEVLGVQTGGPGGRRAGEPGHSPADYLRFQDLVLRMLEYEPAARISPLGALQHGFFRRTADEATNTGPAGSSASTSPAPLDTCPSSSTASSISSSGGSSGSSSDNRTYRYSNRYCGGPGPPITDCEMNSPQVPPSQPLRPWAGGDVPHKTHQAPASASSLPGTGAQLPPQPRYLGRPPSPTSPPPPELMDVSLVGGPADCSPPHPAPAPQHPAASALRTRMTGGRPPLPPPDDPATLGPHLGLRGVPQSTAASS

As a reminder, the inhibition is the relative decrease from the control value, in per cent. As to `CCCN1CCC(c2ccc(Nc3nc(Nc4cc(F)ccc4C(N)=O)c4cc[nH]c4n3)c(OC)c2)CC1`, the inhibition in [1] is 22%; in experiment [2] it was 63.1%; in experiment [3], 81.9%; in experiment [4], 65.2%; in experiment [5], 81.9%; in experiment [6] it was 10.3%. For the same molecule, the inhibition in experiment [7] stood at 49%; in experiment [8], 6.12%; in [9], 8.5%; in experiment [10] it was 4.67%; in experiment [11], 9.55%; in experiment [12], 49.2%. Also, the inhibition worked out at 81.5% in [13]; 59.6% in experiment [14]; 84.6% in experiment [15]; 68% in [16]; 83.8% in experiment [17]; 9.4% in [18]. The inhibition in experiment [19] was found to be 30.2%; in [20] it was 4.94%.
`CN1CCC(n2cnc(-c3ccc(F)cc3)c2-c2ccnc(Nc3ccccc3)n2)CC1`: the inhibition in experiment [1] amounted to 0.59%; in experiment [2] it was 1.28%; in experiment [3], 2.82%; in experiment [4], 0.22%; in [5], 0.48%; in experiment [6] it was 1.36%. Further, the inhibition in experiment [7] turned out to be 3.27%; in [8], 3.08%; in experiment [9] it was 12.7%; in experiment [10], 4.95%; in experiment [11], 34.3%; in experiment [12], 2.6%. The inhibition came out at 0.41% in experiment [13]; 0.08% in experiment [14]; 7.29% in experiment [15]; 28% in experiment [16]; 74.7% in experiment [17]; 2.4% in experiment [18]. Also, the inhibition in experiment [19] stood at 5.02%; in experiment [20], 3.96%.
Regarding `O=C(O[C@H]1CN[C@H](C#Cc2cc3ncnc(Nc4ccc(Cc5ccccc5)cc4)c3s2)C1)N1CCOCC1`, the inhibition in experiment [1] is 0.23%; in experiment [2], 1.9%; in experiment [3], -0.14%; in experiment [4], 1.3%; in experiment [5], 2.47%; in [6], 2.26%. Also, the inhibition in experiment [7] was 0.33%; in [8], 2.45%; in experiment [9], 3.62%; in experiment [10], 0.78%; in [11], 2.73%; in experiment [12], -2.13%. For the same molecule, the inhibition is 0.97% in [13]; 0.04% in experiment [14]; -1.93% in experiment [15]; -0.66% in experiment [16]; -0.45% in experiment [17]; 3.25% in experiment [18]. The inhibition in experiment [19] came to 3.25%; in [20], 2.66%.
On to `CNC(=O)c1cc(-c2ccc(F)cc2)cc(-c2ccc(S(=O)(=O)N3CCCC3)cc2)c1N`, for which the inhibition is 1.45% in [1]; 2.86% in experiment [2]; 3.9% in [3]; -1.54% in [4]; -0.38% in experiment [5]; 2.23% in experiment [6]. The inhibition in [7] was 2.03%; in experiment [8] it was 3.5%; in experiment [9], 5.1%; in [10], 2.65%; in experiment [11] it was 4.74%; in experiment [12] it was -2.69%. In addition, the inhibition in experiment [13] was -0.12%; in experiment [14], -0.78%; in experiment [15], 0.3%; in experiment [16], 1.82%; in experiment [17], 2.81%; in [18], 4.15%. Also, the inhibition amounted to 4.03% in experiment [19] and 2.42% in experiment [20].
On to `CC(C)COC(=O)c1ccc2c(c1)/C(=C/Nc1ccc(S(N)(=O)=O)cc1)C(=O)N2`, for which the inhibition in [1] amounted to 11.4%; in [2], 11.9%; in experiment [3] it was 57%; in experiment [4], 12%; in experiment [5], 53.9%; in experiment [6], 1.28%. Moreover, the inhibition is 22.4% in experiment [7]; 34.8% in experiment [8]; 80.6% in [9]; 36.1% in experiment [10]; 82.7% in experiment [11]; -0.11% in experiment [12]. For the same molecule, the inhibition in experiment [13] was 16.8%; in [14] it was -0.32%; in experiment [15] it was 16.9%; in experiment [16], 0.47%; in experiment [17], 10.8%; in [18], 2.73%. Further, the inhibition in experiment [19] was 31.3%; in [20] it was 1.07%.
For `O=C(Nc1n[nH]c2cc(-c3ccc(F)cc3)ccc12)C1CC1`, the inhibition stood at 1.03% in experiment [1]; 3.64% in experiment [2]; 11% in [3]; 1.08% in experiment [4]; 7.73% in experiment [5]; 2.57% in [6]. In addition, the inhibition is 2.75% in experiment [7]; 3.8% in experiment [8]; 14.7% in [9]; 2.61% in experiment [10]; 14.9% in [11]; -2.89% in experiment [12]. For the same molecule, the inhibition is 2.09% in [13]; 0.01% in experiment [14]; 1.78% in experiment [15]; 2.97% in experiment [16]; 3.68% in [17]; 1.79% in experiment [18]. The inhibition in [19] came to 4.65%; in experiment [20], 1.72%.
As to `FC(F)(F)c1cccc(-c2nn3ncccc3c2-c2ccnc(Nc3ccc4c(c3)OCCO4)n2)c1`, the inhibition in experiment [1] was determined as 0.79%; in [2] it was 1.23%; in experiment [3], 2.77%; in experiment [4] it was 0.78%; in [5], 0.83%; in experiment [6], 2.54%. In addition, the inhibition in [7] is 3.26%; in experiment [8], 5.83%; in experiment [9] it was 22.4%; in experiment [10] it was 5.36%; in experiment [11], 33.3%; in experiment [12] it was -2.65%. In addition, the inhibition in experiment [13] is 3.4%; in [14], -0.63%; in [15], 3.75%; in [16] it was 4.15%; in experiment [17] it was 20.4%; in experiment [18], 1.58%. Moreover, the values for the inhibition in experiment [19] and in [20] were 4.01% and 1.85%, respectively.
